Source: PubChem BioAssay AID686978 (National Center for Advancing Translational Sciences (NCATS), 2013)
Among all 420,000 compounds or so, about 64,000 (15%) were called active. Not shown: some 27% with an inconclusive outcome. Calls follow the shape of the dose curve; as a rule, active = well fitted inhibition curve with a large enough effect; inconclusive = small, poorly fitted or top-dose-only effect; inactive = flat fitted curve, though single readings scatter. These entries were drawn from the full list. A call without a number means that no potency is given here.

test: qHTS for Inhibitors of human tyrosyl-DNA phosphodiesterase 1 (TDP1): qHTS in cells in absence of CPT; conditions: DT40 Tdp1-/- hTDP1 cells, no CPT, ATP luminescence, 48 h; activity change, negative = growth inhibition: at 46.2 µM (top of the series); also: nearly all actives have a fitted effect of over 55% in size
Procedure, shortened: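 Cells were dispensed at 400 per well, compounds added by pin tool, plates incubated ≥48 hr at 37 °C, then CellTiter-Glo added for 30 min at room temperature before luminescence reading. Line: DT40 Tdp1-/- complemented with hTDP1; camptothecin omitted.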
Potency is read from the fitted curve at half-maximal effect.

SMILES	Potency
CCOC(=O)NC(C(F)(F)F)(C(F)(F)F)P(=O)(c1ccccc1)c1ccccc1	inactive
CCOCCOC(=O)C1=C(C)N(C)C(=O)NC1c1ccccc1F (stereo not given)	inactive
COc1ccc(-c2nnc(SC(C)C#N)o2)cc1 (stereo not given)	inactive
CCCc1cc(=O)[nH]c(SCC(=O)Nc2ccc(S(=O)(=O)N3CCCC3)cc2)n1	inactive
CCOc1ccc(C2=CC(c3ccccc3)n3ncnc3N2)cc1 (stereo not given)	inactive
CN1CCN(c2ccncc2S(=O)(=O)N2CCCC2)CC1	inactive
O=C(N/N=C/c1cccc(OCc2ccccc2)c1)c1ccc(Br)o1	inactive
CN(C)CCNC(=O)Cc1ccc([N+](=O)[O-])cc1	inactive
CCCCC(NC(=O)c1cccc(Br)c1)C(=O)O (stereo not given)	inactive
Cc1ccc(-n2ncc3c(=O)n(-c4ccc(C)c(C)c4)c(-c4ccco4)nc32)cc1	18.4 µM (active)
O=S1(=O)CC(N2CCN(Cc3ccccc3F)CC2)CN1Cc1cn(Cc2cccc(C(F)(F)F)c2)nn1 (stereo not given)	16.4 µM (active)
Cc1cc(SCC(=O)NCCN2C(=O)CSC2=O)nc2ccccc12	inactive
CCN1CCN(CCNC(=O)c2ccc3c(c2)NC(=O)/C(=C\c2cccc(Cl)c2)S3)CC1	16.4 µM (active)
Cc1ccc(-c2nn(CCC(=O)Nc3ccc(Cl)c(Cl)c3)c(=O)c3ccccc23)cc1	23.1 µM (active)
O=S1(=O)CCN2C(=N1)SC1=C2CCN(Cc2ccccc2)C1	inactive
COc1ccc2c(CC(=O)OCC(=O)NC(N)=O)coc2c1	inactive
Cc1ccc(S(=O)(=O)N(C)CC(=O)NC2CCCC2)cc1	inactive
CCCOP(=O)(c1ccc(N(C)C)cc1)C(O)c1cc(OC)c(OC)c(OC)c1 (stereo not given)	inactive
CCCCCOc1ccc(/C=C/C(=O)NCCc2nc3ccccc3[nH]2)cc1OC	9.2 µM (active)
CCOc1ccc(NC(=O)CCS(=O)(=O)c2cccc3nsnc23)cc1	inactive
COc1cc(C(C(=O)NC2CCCC2)N(C(=O)c2ccco2)c2ccccc2C(C)=O)cc(OC)c1OC (stereo not given)	inactive
C=C(C)CSc1nnc(-c2ccc(C)cc2)n1N	inactive
Cc1ccccc1CSCC(=O)NC(=O)NC(C)(C)C	inactive
CCCn1nnc(NC(=O)COc2ccc(CC)cc2)n1	inactive
CCC(=O)Nc1ccccc1N1CCN(S(C)(=O)=O)CC1	inactive

SMILES	Potency
CCOC(=O)C1CCC(CN(Cc2ccc(OC)cc2)S(=O)(=O)c2ccc(F)c(C(=O)Nc3cc(C)ccc3C)c2)CC1 (stereo not given)	inactive
CCOc1cc(/C=C(/C#N)c2ccc(Cl)cc2)cc(Cl)c1OCC(=O)O	inactive
CCOc1ccc(CCNC(=O)COC(=O)c2ccc(F)c(S(=O)(=O)N3CCOCC3)c2)cc1OCC	inactive
COc1cccc(CNCc2ccc3c(c2)OCO3)c1	inactive
CC(C)NC(=O)N1CCCC2(CCN(C(=O)c3cccn3C)CC2)C1	inactive
CCCCn1c(SCc2ncc(-c3ccccc3)o2)nc2cc(S(N)(=O)=O)ccc21	9.2 µM (active)
CCc1n[nH]c(=S)n1/N=C/c1c[nH]c2ccc(Br)cc12	18.4 µM (active)
O=C(CN1C(=O)c2ccccc2S1(=O)=O)N1CCc2ccccc21	inactive
Cc1ccc(CNC(=O)C2CCCN(S(C)(=O)=O)C2)cc1 (stereo not given)	inactive
O=C(O)c1ccc(CSc2nc3cccnc3n2Cc2cccc(F)c2)cc1	inactive
O=C(c1ccccc1)c1ccc(OCC(O)CN2CCCC2)cc1 (stereo not given)	inactive
C/C(N)=C(\C#N)C(=O)NCCc1ccccn1	inactive
CC(=O)c1ccc2c(c1)c1ccccc1n2CC(C)C	inactive
CCOC(=O)Cn1c(SC)nc2sc3c(c2c1=O)CC(C)(C)OC3	14.6 µM (active)
CCN1CCN(c2ccc(/C=C/c3ccnc4ccccc34)cc2)CC1	17.8 µM (active)
CCCn1c(SCC(=O)Nc2ccc(C)c(S(=O)(=O)N3CCOCC3)c2)n[nH]c1=O	inactive
COc1ccccc1OCCNC(=O)c1cc([N+](=O)[O-])cc([N+](=O)[O-])c1	inactive
Cc1nc2ccccc2n1CC(=O)N/N=C/c1cccs1	inactive
COc1ccc(CNC(=O)CCCn2nc(C)c([N+](=O)[O-])c2C)cc1	inactive
Cc1ccc(S(=O)(=O)N2CC(=O)Nc3ccccc32)cc1C	inactive
O=C(O)C1C2C=CC(C2)C1C(=O)N1CCN(CCO)CC1 (stereo not given)	inactive
Cc1ccc(N(Cc2cc3ccccc3[nH]c2=O)C(=O)c2cccs2)cc1	14.6 µM (active)
COc1ccc(NC(=O)/C(C#N)=C\c2cc(OC)c(OCc3ccc(C(=O)O)cc3)cc2Br)cc1	inactive
C=CCc1cccc2cc(C(=O)N3CCN(C(=O)OCC)CC3)c(=O)oc12	inactive
O=C(CSc1nnc(-c2ccc([N+](=O)[O-])cc2)o1)Nc1ccccn1	inactive
